# Assay results reported in PubChem BioAssay (EPA / NIEHS).
# Records with an inconclusive call do not appear. The source made the active and inactive calls. How the source made its calls: active means hit-call score of the fitted dose curve at least 0.9, where 1 is the maximum; inconclusive means response in the unintended direction; inactive means score below 0.9.
# Columns and labels:
# [1] = ACEA_AR_agonist_AUC_viability: ACEA Biosciences xCELLigence Real-Time Cell Analysis on Androgen Receptor Agonism for Viability (AID 2283775);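 on AC50: viability read 80 hours after compound addition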
# Procedure, shortened: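 Viability endpoint from xCELLigence impedance in 22Rv1 prostate cells at 80 h. Eight-point series, 100 uM maximum final.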
# [2] = ACEA_AR_antagonist_AUC_viability: ACEA Biosciences xCELLigence Real-Time Cell Analysis on Androgen Receptor Antagonism for Viability (AID 2283776);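 further: area under impedance growth curve at 80 h after dosing as viability; hits lower the growth signal relative to DMSO meaning cytotoxicity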
# Procedure, shortened: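 22Rv1 human prostate cancer cells were seeded on electrode plates, monitored overnight, then exposed to eight 1:4 dilutions from 100 uM final. Impedance-based growth kinetics at 80 h gave an AUC viability endpoint normalized to DMSO.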
# [3] = system: zebrafish Androgen Receptor (AR), gene 100005148; assay: ATG_zfAR_XSP1: Attagene TRANS-FACTORIAL Multi-Species (XSP1) HepG2 Assay for zebrafish Androgen Receptor (AR) (AID 2283771)
# Procedure, shortened: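 Gain-of-signal versus DMSO was measured as reporter transcripts quantified by RT-PCR, fluorescent labelling and capillary electrophoresis after 24 h chemical exposure. The cells were HepG2 expressing a chimeric zebrafish AR-GAL4, co-stimulated with 3 nM 6-alpha-fluorotestosterone.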
# [4] = target: zebrafish Estrogen Receptor (ESR1), esr1 (gene 259252) (UniProt P57717); assay: ATG_zfER1_XSP1: Attagene TRANS-FACTORIAL Multi-Species (XSP1) HepG2 Assay for zebrafish Estrogen Receptor (ESR1) (AID 2283772)
# zebrafish Estrogen Receptor (ESR1), esr1 (gene 259252), sequence (P57717 whole entry, looked up, the tested form may be a part): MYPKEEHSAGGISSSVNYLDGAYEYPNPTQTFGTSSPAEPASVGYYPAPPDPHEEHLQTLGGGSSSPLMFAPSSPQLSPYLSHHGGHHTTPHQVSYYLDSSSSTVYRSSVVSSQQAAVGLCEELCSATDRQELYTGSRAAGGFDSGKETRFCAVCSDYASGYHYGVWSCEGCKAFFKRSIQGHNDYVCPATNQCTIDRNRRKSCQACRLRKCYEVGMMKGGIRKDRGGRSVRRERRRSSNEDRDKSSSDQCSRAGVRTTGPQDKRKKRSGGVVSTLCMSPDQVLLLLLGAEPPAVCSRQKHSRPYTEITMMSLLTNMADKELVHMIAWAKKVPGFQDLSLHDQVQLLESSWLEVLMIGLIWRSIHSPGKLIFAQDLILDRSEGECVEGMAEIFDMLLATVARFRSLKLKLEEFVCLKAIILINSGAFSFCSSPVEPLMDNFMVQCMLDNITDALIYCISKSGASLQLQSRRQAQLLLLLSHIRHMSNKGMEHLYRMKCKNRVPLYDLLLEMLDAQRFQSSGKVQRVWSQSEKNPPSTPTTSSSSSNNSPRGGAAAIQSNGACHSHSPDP
# Procedure, shortened: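 Trans-activation readout: transfected zebrafish ER-Gal4 drives a UAS reporter in human HepG2 liver cells. After 24 h compound exposure (medium containing 3 nM 6-alpha-fluorotestosterone), induced reporter transcripts were quantified by RT-PCR with capillary electrophoresis, relative to DMSO.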
# [5] = system: zebrafish Estrogen Receptor (ESR2B), gene 317733; assay: ATG_zfER2b_XSP1: Attagene TRANS-FACTORIAL Multi-Species (XSP1) HepG2 Assay for zebrafish Estrogen Receptor (ESR2B) (AID 2283773)
# Procedure, shortened: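 Human hepatoma HepG2, transiently transfected with multi-reporter units; exogenous zebrafish ESR2B-Gal4 activity measured. Exposure 24 h alongside 3 nM 6-alpha-fluorotestosterone to partly stimulate AR.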
# [6] = system: frog Estrogen Receptor (ESR2), gene 100174814; assay: ATG_frER2_XSP1: Attagene TRANS-FACTORIAL Multi-Species (XSP1) HepG2 Assay for frog Estrogen Receptor (ESR2) (AID 2283774)
# Procedure, shortened: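 Multiplexed TRANS-format reporter assay in human hepatoma HepG2: chimeric nuclear receptor-Gal4 activity reported as mRNA induction at 24 h, detected by fluorescent RT-PCR products on capillary electrophoresis and fitted upward from DMSO baseline.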
# [7] = system: zebrafish Estrogen Receptor (ESR2A), gene 317734; assay: ATG_zfER2a_XSP1: Attagene TRANS-FACTORIAL Multi-Species (XSP1) HepG2 Assay for zebrafish Estrogen Receptor (ESR2A) (AID 2283778)
# Procedure, shortened: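 Gain-of-signal reporter transcription readout from GAL4-UAS units in transiently transfected HepG2 cells, 24 h exposure, 3 nM 6-alpha-fluorotestosterone co-present. Detection by RT-PCR with capillary electrophoresis fluorescence.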
# [8] = target: chicken Estrogen Receptor (ESR1), ESR1 (gene 396099) (UniProt P06212); assay: ATG_chERa_XSP1: Attagene TRANS-FACTORIAL Multi-Species (XSP1) HepG2 Assay for chicken Estrogen Receptor (ESR1) (AID 2283779)
# chicken Estrogen Receptor (ESR1), ESR1 (gene 396099), sequence (P06212 whole entry, looked up, the tested form may be a part): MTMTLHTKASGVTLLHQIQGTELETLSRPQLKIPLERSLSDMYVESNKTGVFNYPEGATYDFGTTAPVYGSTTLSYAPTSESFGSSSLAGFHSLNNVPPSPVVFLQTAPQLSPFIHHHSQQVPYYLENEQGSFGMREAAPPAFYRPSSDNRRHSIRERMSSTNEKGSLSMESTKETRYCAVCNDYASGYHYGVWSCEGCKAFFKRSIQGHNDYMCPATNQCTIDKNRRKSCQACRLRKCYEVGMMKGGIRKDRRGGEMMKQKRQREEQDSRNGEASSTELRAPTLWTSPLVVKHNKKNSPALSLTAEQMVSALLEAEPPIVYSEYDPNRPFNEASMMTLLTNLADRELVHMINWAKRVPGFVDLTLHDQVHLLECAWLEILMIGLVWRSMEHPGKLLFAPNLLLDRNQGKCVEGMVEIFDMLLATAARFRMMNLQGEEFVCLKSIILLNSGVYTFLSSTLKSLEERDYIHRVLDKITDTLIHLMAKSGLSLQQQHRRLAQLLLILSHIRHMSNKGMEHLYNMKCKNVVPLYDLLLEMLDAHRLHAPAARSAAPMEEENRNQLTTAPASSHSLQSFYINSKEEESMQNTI
# Procedure, shortened: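 Gain-of-signal reporter transcription, relative to DMSO, was scored in transiently transfected HepG2 cells after a 24 h dose. Fluorescence intensity of amplified, digested reporter cDNA fragments served as the endpoint.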
# [9] = system: frog Estrogen Receptor (ESR1), gene 398734; assay: ATG_frER1_XSP1: Attagene TRANS-FACTORIAL Multi-Species (XSP1) HepG2 Assay for frog Estrogen Receptor (ESR1) (AID 2283777)
# Procedure, shortened: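 After transient transfection and 24 h compound treatment, total RNA from HepG2 cells was reverse-transcribed, amplified, FAM-labeled and resolved by capillary electrophoresis. Signal increases were fitted against DMSO controls.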
# [10] = system: chicken Androgen Receptor (AR), gene 422165; assay: ATG_chAR_XSP1: Attagene TRANS-FACTORIAL Multi-Species (XSP1) HepG2 Assay for chicken Androgen Receptor (AR) (AID 2283768)
# Procedure, shortened: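 Reporter mRNA read by RT-PCR with fluorescent labelling and capillary electrophoresis 24 h after chemical dosing of transiently transfected HepG2 cells. Chicken AR-Gal4 chimera, partially stimulated with 3 nM 6-alpha-fluorotestosterone; activity fitted upward relative to DMSO.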
smiles,measurement,setting,value
Nc1c(Cl)c(Cl)nc(C(=O)O)c1Cl,outcome,[1],inactive
same,outcome,[2],inactive
N#CN=C1SCCN1Cc1ccc(Cl)nc1,outcome,[1],inactive
same,outcome,[2],inactive
Cc1nc(N(C)C)nc(OC(=O)N(C)C)c1C,outcome,[1],inactive
OC(c1ccc(Cl)cc1)(c1ccc(Cl)cc1)C(Cl)(Cl)Cl,AC50,[1],14.5 µM (active)
same,AC50,[2],13 µM (active)
CCOC(=O)C(C)OC(=O)c1cc(Oc2ccc(C(F)(F)F)cc2Cl)ccc1[N+](=O)[O-] (stereo not given),AC50,[1],74 µM (active)
same,AC50,[2],50 µM (active)
CSC(=O)c1c(C(F)F)nc(C(F)(F)F)c(C(=O)SC)c1CC(C)C,outcome,[3],inactive
same,outcome,[4],inactive
same,AC50,[5],32.3 µM (active)
same,AC50,[6],0.955 µM (active)
same,AC50,[2],37.4 µM (active)
same,outcome,[7],inactive
same,outcome,[8],inactive
CCCCOCN(C(=O)CCl)c1c(CC)cccc1CC,AC50,[1],85.2 µM (active)
same,AC50,[2],70.9 µM (active)
CC1(C)CCC(=Cc2ccc(Cl)cc2)C1(O)Cn1cncn1 (stereo not given),outcome,[4],inactive
same,AC50,[6],56.6 µM (active)
same,outcome,[1],inactive
same,outcome,[2],inactive
same,outcome,[9],inactive
same,outcome,[7],inactive
same,AC50,[8],3.53 µM (active)
COP(=S)(OC)Oc1ccc([N+](=O)[O-])c(C)c1,outcome,[4],inactive
same,AC50,[5],74.4 µM (active)
same,AC50,[6],65.9 µM (active)
same,AC50,[1],87.3 µM (active)
same,AC50,[2],71.9 µM (active)
same,AC50,[9],48.9 µM (active)
same,outcome,[7],inactive
same,AC50,[8],43.2 µM (active)
CCOc1nc(F)cc2nc(S(=O)(=O)Nc3c(Cl)cccc3Cl)nn12,outcome,[1],inactive
CC1(C)C(C(=O)OC(C#N)c2cccc(Oc3ccccc3)c2)C1(C)C (stereo not given),AC50,[1],50 µM (active)
same,AC50,[2],50 µM (active)
CCSC(=O)N1CCCCCC1,outcome,[1],inactive
same,outcome,[2],inactive
N#Cc1c[nH]cc1-c1cccc2c1OC(F)(F)O2,AC50,[1],32.5 µM (active)
O=P(O)(O)CCCl,outcome,[1],inactive
same,outcome,[2],inactive
CCOP(=O)(OCC)Oc1nc(Cl)c(Cl)cc1Cl,AC50,[1],72.4 µM (active)
same,AC50,[2],72.7 µM (active)
CO/N=C(/C1=NOCCO1)c1ccccc1Oc1ncnc(Oc2ccccc2Cl)c1F,AC50,[1],43 µM (active)
same,AC50,[2],55.5 µM (active)
CCN(CC)c1nc(C)cc(OP(=S)(OC)OC)n1,AC50,[1],87.1 µM (active)
same,AC50,[2],83.3 µM (active)
COP(=S)(OC)SCn1nnc2ccccc2c1=O,AC50,[1],79.9 µM (active)
same,AC50,[2],64.7 µM (active)
COc1cc(OC)nc(NC(=O)NS(=O)(=O)c2ncccc2OCC(F)(F)F)n1,outcome,[1],inactive
Cc1ccc(N=CN(C)C=Nc2ccc(C)cc2C)c(C)c1,AC50,[1],14.5 µM (active)
same,AC50,[2],17.6 µM (active)
COC(=O)N(C(=O)N1CO[C@@]2(C(=O)OC)Cc3cc(Cl)ccc3C2=N1)c1ccc(OC(F)(F)F)cc1,AC50,[1],18.3 µM (active)
same,AC50,[2],18.5 µM (active)
Cc1c(COC(=O)[C@@H]2[C@H](/C=C(\Cl)C(F)(F)F)C2(C)C)cccc1-c1ccccc1,outcome,[10],inactive
same,outcome,[4],inactive
same,AC50,[5],69.1 µM (active)
same,AC50,[6],100 µM (active)
same,AC50,[1],69.3 µM (active)
same,AC50,[2],31.4 µM (active)
same,AC50,[9],36.3 µM (active)
same,outcome,[7],inactive
same,outcome,[8],inactive
CC(C)Oc1cccc(NC(=O)c2ccccc2C(F)(F)F)c1,outcome,[1],inactive
same,outcome,[2],inactive
COc1cc(Cl)c(OC)cc1Cl,outcome,[1],inactive
same,outcome,[2],inactive
Clc1nc(Cl)nc(Nc2ccccc2Cl)n1,outcome,[1],inactive
same,outcome,[2],inactive
COC(=O)NC(=S)Nc1ccccc1NC(=S)NC(=O)OC,AC50,[1],18.3 µM (active)
same,AC50,[2],21.6 µM (active)
CC1(C)C(C=C(Cl)Cl)C1C(=O)OC(C#N)c1cccc(Oc2ccccc2)c1 (stereo not given),outcome,[10],inactive
same,outcome,[4],inactive
same,AC50,[5],72.5 µM (active)
same,AC50,[6],27.3 µM (active)
same,AC50,[1],73.1 µM (active)
same,outcome,[2],inactive
same,AC50,[9],2.24 µM (active)
same,outcome,[7],inactive
same,outcome,[8],inactive
C=C(C)CN(CC)c1c([N+](=O)[O-])cc(C(F)(F)F)cc1[N+](=O)[O-],AC50,[1],73 µM (active)
same,AC50,[2],50 µM (active)
COc1ccc(-c2ccccc2)cc1NNC(=O)OC(C)C,outcome,[1],inactive
same,outcome,[2],inactive
COCC(=O)N(c1c(C)cccc1C)C(C)C(=O)OC (stereo not given),outcome,[1],inactive
